# High-throughput results as filed in PubChem BioAssay.
# This is one part of a sample in which hits are shown more often than they occur.
# Tb PYK inh: qHTS of Trypanosoma Brucei Inhibitors | TbPYK enzyme, Kinase-Glo Plus ATP luminescence, 45 min | 410,000 tested, 0.12% active | Potency, µM (top dose mostly 76.8 µM), usual class: inhibitors; further: nearly all actives have a fitted effect of over 50% in size
#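 Glycolytic pyruvate kinase of T. brucei was incubated with substrate, test compound and 130 uM ADP for 45 minutes at room temperature. Luminescent Kinase-Glo Plus signal was measured after 10 minutes.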
# FBPA Giardia inh: qHTS Assay for Inhibitors of Fructose-1,6-bisphosphate Aldolase from Giardia Lamblia; purified Giardia FBPA; Potency, µM (doses to about 59.6 µM), usual class: inhibitors; 290,000 tested, 0.71% active; AID 2451, 2010; further: nearly all actives have a fitted effect of over 55% in size
#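 40 nM FBPA preincubated 10 min at RT with compound (up to 57.5 uM final), then substrate plus GAPDH/TPI/NAD/arsenate coupling and diaphorase/resazurin added. Fluorescence read after 20 min at RT, 525/598 nm.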
# RE007 growth inh: qHTS Assay for Inhibitors of the HIV-1 protein Vpr; S. pombe RE007 Vpr strain, BacTiter-Glo ATP luminescence, 24 h; Potency, µM (top dose mostly 92.2 µM), most hits filed as inhibitors; 360,000 tested, 0.21% active; AID 651644, 2012; active means well fitted falling curve with a large enough effect; inconclusive means small, poorly fitted or top-dose-only effect; inactive means no such curve, though single readings can be large or run the other way; further: nearly all actives have a fitted effect of over 50% in size
#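 Fission yeast strain RE007, carrying one chromosomally integrated HIV-1 vpr copy, was seeded at OD 0.01 in PMG+AL medium with 23 nL pinned compound. After 24 h at 30 °C and 99% humidity, viability was read by BacTiter-Glo luminescence.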
# Shiga toxin inh: A qHTS for Small Molecule Inhibitors of Shiga Toxin; Vero cells, Shiga toxin protein synthesis inhibition reporter; inhibition, % at 38.7 µM; 290,000 tested, 9.2% active; AID 2315, 2010; in the data active means inhibition mostly above about 28%, no sharp cut-off; inactive means mostly below about 43%
# LmPK inh: qHTS Assay for Inhibitors of Leishmania Mexicana Pyruvate Kinase (LmPK). AID 1721, 2009. purified LmPK, Kinase-Glo ATP luminescence, 1 h. Potency, µM (highest dose often 57.5 µM), usual class: inhibitors. 290,000 tested, 0.37% active
# Target sequence (Q27686 whole entry, looked up): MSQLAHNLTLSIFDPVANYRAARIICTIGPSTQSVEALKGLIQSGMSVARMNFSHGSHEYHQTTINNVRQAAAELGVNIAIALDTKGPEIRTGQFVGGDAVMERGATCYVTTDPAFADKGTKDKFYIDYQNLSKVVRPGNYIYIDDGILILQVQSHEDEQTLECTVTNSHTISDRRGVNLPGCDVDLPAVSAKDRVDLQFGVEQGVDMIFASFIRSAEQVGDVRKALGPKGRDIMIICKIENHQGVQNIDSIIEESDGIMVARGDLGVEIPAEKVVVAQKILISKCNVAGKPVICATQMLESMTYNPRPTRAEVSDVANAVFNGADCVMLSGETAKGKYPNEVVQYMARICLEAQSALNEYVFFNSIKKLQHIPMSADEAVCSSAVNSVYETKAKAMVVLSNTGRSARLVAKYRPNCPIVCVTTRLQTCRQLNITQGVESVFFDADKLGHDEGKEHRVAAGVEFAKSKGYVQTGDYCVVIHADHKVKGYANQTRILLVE
#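 In 50 mM imidazole pH 7.2 with 7 mM MgCl2, LmPK (0.1 nM) turned over PEP (0.5 mM) and ADP (0.1 mM) for 1 h at room temperature. Luciferase read-out of ATP.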
# CHX counter: Cycloheximide Counterscreen for Small Molecule Inhibitors of Shiga Toxin; cell reporter, cycloheximide protein synthesis inhibition counterscreen; max response, %; 300,000 tested, 12% active; AID 2314, 2010; in the data active means max response mostly above about 13%, no sharp cut-off; inactive means mostly below about 14%; further: read at 38.3 µM for the half of the compounds with a filed dose
# Hits are given with their value; 0 = inactive; ? = inconclusive; - = no result given; + = active, no number; ! = a repeat was not active; [ ] = another dose, or the depositor's remark. Unless noted, the call rests on the fitted dose curve; in most records, active means well fitted curve in the direction sought with a large enough effect; inconclusive means small, poorly fitted or top-dose-only effect, or another doubt; inactive means no such curve, though single readings can be large; an effect the other way counts as inactive or inconclusive.
SMILES,Tb PYK inh,FBPA Giardia inh,RE007 growth inh,Shiga toxin inh,LmPK inh,CHX counter
Cc1ccc(S(=O)(=O)Nc2ccc(-c3cn4ccc(C)cc4n3)cc2)cc1,0,0,0,0,0,0
CCOC(=O)C1CCN(c2ncnc3c2cnn3-c2ccccc2)CC1,0,0,0,0,0,18.4
O=C1NC(=S)N/C1=C\C=C\c1ccccc1,0,0,0,50,0,30
COc1ccc(CCNC(=O)c2ccc3c(c2)CCN3S(=O)(=O)c2ccc(C)cc2)cc1,0,-,-,-,-,-
Cc1c(C(=O)OCCOc2ccccc2)[nH]c2c1C(=O)CCC2,0,0,0,47,0,29
Cc1ccc(-c2nc(CN3CCN(C(=O)C4CCCO4)CC3)cs2)cc1 (stereo unspecified),0,-,0,0,0,14
COC(=O)c1ccc(COc2cc([N+](=O)[O-])cc3cccnc23)o1,0,0,0,0,0,0
Cc1[nH]n(-c2nc(-c3cccc([N+](=O)[O-])c3)cs2)c(=O)c1C,0,0,0,54,0,37
OCC#CCSc1nnc(-c2ccc(Br)cc2)o1,0,0,?,0,0,33
Cc1nc2nc(CNC(=O)OC(C)(C)C)nn2c(C)c1CCC(=O)NCc1ccccc1Cl,0,-,-,-,-,-
Cc1cc(NC(=O)CSc2nc3ccsc3c(=O)n2NC(=O)c2ccccc2)no1,0,0,0,37,0,36
Cc1ccc(C)c(NC(=O)CN2C(=O)c3cccnc3Oc3ccc(C)cc32)c1,0[15.4 µM],-,-,-,-,-
Cn1cccc1C(=O)NC(=O)COC(=O)C12CC3CC(CC(O)(C3)C1)C2,0,0,0,53,?,43
CCOc1ccc(OCc2ccc(C(=O)NCC3CCCO3)o2)cc1 (stereo unspecified),0,0,0,0,0,0
Cc1ccc(CSCC(=O)N2CCCC2)cc1,0,0,0,0,0,24
COc1ccc(NCc2ccc(OC)c(Cn3ccnc3)c2)c(OC)c1,0,0,0,0,0,0
Cc1ccc(C(=O)NC(=S)N2CCCC2)cc1,0,-,0,0,0,0
CC(=O)Nc1ccc(SCCN2CCN(C)CCC2=O)cc1,-,0,-,0,-,0
CCOC(=O)c1ccc(NC(=O)C2CCCN(c3ncnc4onc(C)c34)C2)cc1 (stereo unspecified),0,-,-,-,-,-
COc1ccc(OCCCC(=O)Nc2ccc3c(c2)OCCO3)cc1,0,0,0,+,0,0
Cc1c(C(=O)O)cccc1-c1ccc(C=O)o1,0,0,0,54,0,35
O=C(Cn1cc(SCc2cccc(Cl)c2)c2ccccc21)N1CCOCC1,0,0,0,0,0,48
O=C(NC1CCCCCC1)c1cccc(COCC(F)(F)F)c1,0,0,0,+,0,22
CN(C1CCCCC1)S(=O)(=O)c1ccc2c(c1)c(=O)c(C(=O)NCc1ccccc1Cl)cn2C,0,-,-,-,-,-
C#CCn1c(=NC(=O)c2ccc(Br)s2)sc2cccc(OC)c21,0,0,0,73,0,19
SMILES,Tb PYK inh,FBPA Giardia inh,RE007 growth inh,Shiga toxin inh,LmPK inh,CHX counter
CCOC(=O)C1=C(Cc2ccc(F)cc2)C(=O)c2ccccc2C1=O,?,1.8µM,?,0,?,0
O=C(CCc1nnc(CCCc2ccccc2)o1)NCC(F)(F)F,0,0,0,39,0,36
CCN(CC)c1ccc(/C=N/Nc2nc3ccccc3[nH]2)cc1,0,?,0,109.9,0,37.4
C[C@H](NC(=O)Nc1cccc(Br)c1)C(=O)O,0,0,0,0,0,0
CCOc1ccc(C(=O)c2cc3ccc(O)cc3oc2=O)cc1,0,0,0,0,0,0
CCS(=O)(=O)Nc1cccc(-c2nc3cccnc3s2)c1,0,0,0,130.9,0,33.4
O=C(CC(c1ccccc1)c1cc(Cl)ccc1O)N1CCOCC1 (stereo unspecified),0,0,0,0,0,0
CC(C)CC(=O)C1CCCN(C(=O)c2ccc3oc(Cc4ccccc4)nc3c2)C1 (stereo unspecified),0,0,0,0,0,0
Cc1ccc(OCC(=O)NCCNC(=O)c2ccccn2)cc1,0,0,0,0,0,0
Cn1c(N)c(C(=O)CSc2nnc(NC3CCCCC3)s2)c(=O)n(C)c1=O,0,-,0,-,-,-
O=C(Nc1cccnc1)c1ccc(Cl)c(S(=O)(=O)N2CCCCC2)c1,0,0,0,0,0,0
COc1ccc(-c2cc3c(=O)n(CC(=O)N4CCCCC4)ncn3n2)cc1,0,0,0,0,0,0
O=C(COc1ccccc1)Nc1ccncc1,0,0,0,0,0,0
CCOc1ncccc1C(=O)Nc1ccc2c(C)cc(=O)oc2c1,0,0,0,0,0,0
CC(C)N=Cc1c(O)[nH]c2ccccc12,0,0,0,0,0,0
COCCCNC(=O)c1cc(S(=O)(=O)N2CCC3(CC2)OCCO3)ccc1F,0,-,0,-,-,-
O=C(CNC(=O)c1ccc(-c2ccccc2)cc1)OCc1ccc(Br)cc1,0,0,0,68,0,39
NNc1ccccc1,0,0,-,0,-,14!
Cc1cc(Cl)nc(SCC(=O)c2ccccc2)n1,0,0,0,80.7,0,44.5
CCC(C)c1ccc(NC(=S)Nc2ccc(OC)cc2)cc1 (stereo unspecified),0,0,0,0,0,0
CC(C)C(=O)Nc1nnc(S(=O)(=O)N(C)Cc2ccc(F)cc2)s1,0[15.4 µM],-,-,-,-,-
CSc1nc(=NC(C)=O)ss1,0,?,0,68,0,33
CCOC(=O)c1cc(-c2ccccc2)n(CCC(=O)Nc2ccc(C(F)(F)F)cc2)c1C,0,-,-,-,-,-
CC(C)(C)N1C(=O)c2ccc(C(=O)Nc3nccs3)cc2C1=O,0,0,0,57,0,31
O=C1C(C2=C(O)c3ccccc3C2=O)=Nc2ccccc21,?,0,?,65,18µM,25
SMILES,Tb PYK inh,FBPA Giardia inh,RE007 growth inh,Shiga toxin inh,LmPK inh,CHX counter
O=C1c2sc3nc4c(c(=O)n3c2C(=O)N1c1ccccc1)CCC4,0,0,0,47,0,0
CCN(CCn1cccn1)C(=O)C1CCC(=O)N(CCN2CCOCC2)C1 (stereo unspecified),0,-,0,0,0,0
C/C(CC(=O)Nc1ccccn1)=N\NC(=O)c1ccccc1O,0,0,0,68,0,52
CCN(CC)C(=O)c1ccc2nc3ccccc3nc2c1,0,0,0,65,0,30
CCc1cccc(C)c1NC(=O)CCn1c(=O)c2cccn2c2ccccc21,0,-,-,-,-,-
O=S(=O)(c1ccc(Br)cc1)c1nc(-c2cccs2)oc1SCc1ccc(F)cc1,0,-,-,-,-,-
Cc1ccc(S(=O)(=O)N2[C@H](CC(=O)c3ccc(F)cc3)OC[C@@H]2C)cc1,-,-,0,-,-,-
